Source: PubChem BioAssay (National Center for Advancing Translational Sciences (NCATS))
A selection: hits, their analogues and other compounds. The true share with any hit is near 7.3%.
HCMV inh – inhibitors of human cytomegalovirus | 410,000 tested, 4.5% active | HFF cells, HCMV-luciferase reporter, 72 h; hits give low values | AID 1259415 | activity change, negative = inhibition, % at 57.5 µM; in the data active means activity change below about -60%; inconclusive means no clear call, values can overlap the other calls; inactive means above about -39%
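After 16 h attachment at 37C, HFF cells received test compound and HCMV-luciferase (1 PFU/cell); reporter luminescence read 72 h later, data normalized against buffer-only and known inhibitor Salinomycin.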
HCV inhibitor – inhibitors of hepatitis C virus infection | 340,000 tested, 3.4% active | Huh7.5.1 HCVcc-Cre infection, luciferase reporter, 44 h | Potency, µM (highest dose often 41.8 µM), for the others: at the top dose activity change, negative = inhibition, usual class: inhibitors; further: potency means the concentration at half of the fitted maximal effect
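Compounds are dispensed onto cells plated 4 h earlier at 1,000 per well, with HCVcc-Cre virus (about 0.5 moi) added next. Following 44 h of culture, luminescent signal is measured for 15 sec after 15 min with substrate at room temperature.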
FMDV antiviral – blocks foot and mouth disease virus. FMDV antiviral cell-based qHTS. Potency, µM (highest dose often 57.9 µM), for inactives: at the top dose activity change, negative = inhibition, usual class: inhibitors. 410,000 tested, 1.2% active. AID 1159524; calls by dose curve; tested in HEK293T cells; further: read-out not given here; potency means the concentration at half of the fitted maximal effect; nearly all actives have a fitted effect of over 45% in size
AmpC inh no detg – AmpC beta-lactamase inhibition without detergent; P00811; AmpC nitrocefin hydrolysis, absorbance 480 nm, 0.0001% Triton; Potency, µM (titrated, usually from 57.1 µM), without a hit: top-dose activity change, negative = inhibition, most hits filed as inhibitors; 330,000 tested, 0.52% active; AID 485341;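 further: potency means the concentration at half of the fitted maximal effect; plate controls were no compound for no effect and no enzyme for full effect; nearly all actives have a fitted effect of over 20% in size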
Target sequence (P00811 whole entry, looked up): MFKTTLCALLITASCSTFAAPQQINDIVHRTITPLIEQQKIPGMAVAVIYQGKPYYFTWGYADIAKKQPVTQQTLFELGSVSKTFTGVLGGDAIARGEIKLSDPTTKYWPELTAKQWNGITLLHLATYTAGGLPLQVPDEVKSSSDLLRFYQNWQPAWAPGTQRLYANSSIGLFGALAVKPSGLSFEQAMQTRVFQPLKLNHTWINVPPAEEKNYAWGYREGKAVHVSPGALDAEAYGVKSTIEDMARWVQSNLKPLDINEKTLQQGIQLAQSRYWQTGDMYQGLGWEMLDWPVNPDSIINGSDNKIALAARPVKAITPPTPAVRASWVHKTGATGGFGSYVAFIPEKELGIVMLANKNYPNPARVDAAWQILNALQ
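AmpC (5.3 nM in the dispensed reagent) in 20 mM phosphate pH 7.0 with 0.01% (detergent screen) or 0.0001% Triton X-100 was preincubated with compounds for 15 min at room temperature. Nitrocefin was then added from an 800 uM solution, and hydrolysis was followed at 480 nm.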
AmpC inh detg – inhibitors of E. coli AmpC beta-lactamase with detergent; P00811; AmpC hydrolysis of nitrocefin, absorbance 480 nm, 0.01% Triton; Potency, µM (series often up to 114 µM), for inactives: at the highest dose activity change, negative = inhibition, most hits filed as inhibitors; 370,000 tested, 0.041% active; AID 485294;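 further: potency means the concentration at half of the fitted maximal effect; 0% = no-compound wells and -100% = no-enzyme wells; nearly all actives have a fitted effect of over 25% in size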
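20 mM phosphate pH 7.0 + 0.01% (detergent screen) or 0.0001% Triton X-100; 5.3 nM AmpC reagent; cpd preinc 15 min RT; nitrocefin (800 uM stock) to start; A480 q20 s × 4 min; Activity was normalised to no-enzyme and no-compound control wells.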
An asterisk follows results filed as active; ? = inconclusive; / = no result shown; ! = not confirmed by another sample. Unless noted, the call rests on the fitted dose curve; in most records, active means well fitted curve in the direction sought with a large enough effect; inconclusive means small, poorly fitted or top-dose-only effect, or another doubt; inactive means no such curve, though single readings can be large; an effect the other way counts as inactive or inconclusive. Unless noted, on the % scale 0 is the no-effect control and ±100 the full control effect.

SMILES	HCMV inh	HCV inhibitor	FMDV antiviral	AmpC inh no detg	AmpC inh detg
Cc1ccc(S(=O)(=O)n2ccc3c(OCCOCCNCc4ccc(F)cc4)cccc32)cc1	-101*	?	?	179%	5%
Cc1cc(C)nc(-n2ncc3c2CC(c2ccccc2)CC3=O)n1 (stereo not drawn)	?	9%	-25%	29%	-9%
COc1ccc2c(CC(=O)Nc3ccc(C)cc3)coc2c1	3	/	23%	/	21%
COC(=O)c1cn(CCOc2ccccc2)c2ccccc12	105	13µM*	-19%	-25%	-1%
Cc1ccccc1Cn1nc(C)c(NC(=O)c2noc3c2CCc2ccccc2-3)c1C	-24	?	?	4µM*	?
COc1ccc(N(CC(=O)Nc2c(C)n(C)n(-c3ccccc3)c2=O)S(=O)(=O)c2ccccc2)cc1OC	-5	?	28%	-10%	-4%
CC1=NN(Cc2ccccc2)C(=O)/C1=C\c1ccc(N(C)C)cc1	?	17%	0%	14%	?
COc1ccc(CCNC2CC(=O)N(CCc3ccccc3)C2=O)cc1 (stereo not drawn)	0	-2%	/	26%	2%
Cc1cc(Cl)c(OCCCN2CCCCC2)c(Br)c1	?	?	-5%	-13%	-3%
COCCOc1ccc(C(F)(F)F)cc1NC(=O)COC(=O)Cc1c[nH]c2ccccc12	13	-25%	-13%	-5%	6%
COc1cc2nccc(Oc3ccc(NC(=O)Nc4ccc(F)cc4F)c(F)c3)c2cc1OC	/	/	-7%	/	/
COc1ccccc1CNC(=O)CCCn1c(=O)c2ccccc2n(Cc2ccccc2C#N)c1=O	-3	/	-11%	/	16%
CC(C)c1cc(C(=O)NC2CCCc3c2cnn3-c2ccccc2F)no1 (stereo not drawn)	-88*	11µM*	-27%	27%	-10%
COc1ccc(C(=O)C2CCCN(Cc3cc(Cl)ccc3O)C2)c(OC)c1 (stereo not drawn)	-26	11µM*	?	-3%	?
COCCn1c(=N)c(C(=O)NCC2CCCO2)cc2c(=O)n3ccccc3nc21 (stereo not drawn)	-18	/	-22%	/	5%
CCC1CN(CCNC(=O)c2ccnc(Cl)c2)Cc2cc(OC)ccc2O1 (stereo not drawn)	/	/	66%	/	/
COc1ccc(NC(=S)NC(NC(C)=O)C(Cl)(Cl)Cl)c([N+](=O)[O-])c1 (stereo not drawn)	-24	-14%	0%	-25%	-7%
CCOC(=O)N1CCN(C(=O)c2ccccc2NC(=O)c2ccc(C(C)(C)C)cc2)CC1	?	22%	-5%	145%	2%
C/C(=N/NC(=O)c1cc2ccccc2cc1O)c1ccco1	-73*	-17%	14%	25µM*	-1%
CC1CCN(CCCn2c(SCC(=O)Nc3ccccc3Cl)nc3ccccc3c2=O)CC1	-12	11µM*	-13%	-9%	-11%
COc1cc([C@@H]2c3cc4c(cc3[C@@H](OC)[C@H]3COC(=O)[C@H]23)OCO4)cc(OC)c1O	?	15%	-10%	6%	-7%
COCCCOc1ccnc(CS(=O)c2nc3ccccc3[nH]2)c1C (stereo not drawn)	-65*	?	10%	15%	?
CC(C)(C)c1ccc(-n2ncc3c2CCCC3NC(=O)c2csnn2)cc1 (stereo not drawn)	-8	5%	-22%	-2%	?
COc1cccc(-c2ccnc(-n3ncc(C(=O)NCc4cccnc4)c3C3CC3)n2)c1	/	/	-24%	/	/
O=C(CCCN1CCC(O)(c2cccc(C(F)(F)F)c2)CC1)c1ccc(F)cc1	66	?	-20%	24%	?
SMILES	HCMV inh	HCV inhibitor	FMDV antiviral	AmpC inh no detg	AmpC inh detg
COc1ccc(CCN2C(=O)CC(NNC(=O)c3ccccc3Br)C2=O)cc1 (stereo not drawn)	-65*	1%	-13%	2%	?
CC(=O)NCc1ccc(C(=O)CCl)cc1	-23	?	32µM*	-7%	?
CCCCc1cc(=O)oc2cc(C)c(CN3CCCC3)c(O)c12	1	?	6%	16µM*	-14%
O=C1C(Cl)=CC(=Nc2ccc(O)cc2)C=C1Cl	-79*	-4%	21%	28µM*	?
CCN(CC)S(=O)(=O)c1cccc(C(=O)Nc2cccnc2)c1	-19	13%	-15%	-11%	?
CC(C)c1ccc(COC(=O)CN2C(=O)NC3(CCCCC3C)C2=O)cc1 (stereo not drawn)	0	14µM*	0%	20%	?
Cn1c(=O)c2sccc2n2c(CCCC(=O)Nc3ccc(Oc4ccccc4)cc3)nnc12	-65*	/	?	/	-2%
N#CNC(=Nc1ccccc1)SCc1ccc(C(=O)O)cc1	-2	13%	-9%	-23%	6%
Cc1ccnc(NC(=O)CCCc2ccccc2)c1	34	9%	30%	-27%	-7%
COc1ccc(-n2nc(C(=O)NCC(=O)Nc3cc(Cl)c(OC)cc3OC)c3ccccc3c2=O)cc1	16	32µM*	-11%	-12%	4%
Cc1ccc(CNC(=O)CCSCc2cccc(F)c2)cc1	-62*	-6%	-7%	-10%	-3%
COc1ccc2c(c1)C(n1c(C)ccc1C)C(=O)N2C (stereo not drawn)	-6	/	/	/	/
CCCSc1ccccc1C(=O)N1CCN(C(=O)c2ccco2)CC1	-101*	3%	-9%	40%	0%
Cc1c(Cl)cccc1NC(=O)CNC(=O)CCS(=O)(=O)c1ccc(F)cc1	28	-1%	-5%	-10%	5%
Oc1ccccc1Nc1nc(NCc2ccccc2)c2ccccc2n1	?	11µM*	?	-31%	-3%
CCCNC(=O)CN1C(=O)c2ccccc2Sc2ncccc21	10	26%	11%	-23%	1%
COc1ccc(CN2CCC(=O)N([C@H](CO)CC(C)C)CC2)cc1OC	-68*	-9%	-9%	11%	?
COc1ccc(CCn2c(=N)c(C(=O)NCC3CCCO3)cc3c(=O)n4ccccc4nc32)cc1OC (stereo not drawn)	-110*	-17%	-2%	14%	1%
COc1cc(C2c3cc4c(cc3C(OC3OC5COC(C)O[C@@H]5C(O)C3O)C3COC(=O)C23)OCO4)cc(OC)c1O (stereo partly drawn)	/	/	2%	/	/
Cc1ccc(S(=O)(=O)N(C)C[C@@H]2OCc3cnnn3CCCC(=O)N([C@@H](C)CO)C[C@@H]2C)cc1	-3	/	-8%	/	/
Cn1nccc1C(=O)NC1CCCc2c1cnn2-c1ccc(C(C)(C)C)cc1 (stereo not drawn)	-61*	?	?	167%	2%
COc1ccc(NC(=O)Cn2nc3c(cc2=O)CCCC3)cc1Cl	-15	/	-9%	/	-8%
CCn1c2ccccc2c2cc(/C=N/n3cnnc3)ccc21	-24	7.9µM*	/	57%	?
CCOC(=O)c1c(C)n(-c2ccc(F)cc2)c2ccc(O)cc12	/	8.9µM*	?	-25%	-3%
COC(=O)c1c(C)n(-c2ccc(OC)cc2)c2ccc(O)cc12	-38	11µM*	-10%	-32%	1%
COc1ccc(-c2n(CC(=O)OC3CC(C)CCC3C(C)C)c3ccccc3[n+]2C)cc1 (stereo not drawn)	17	11µM*	5µM*	-19%	5%
COc1ccc(CCNCc2ccc(OCc3ccccc3)cc2)cc1	-89*	-9%	12%	-8%	-5%
CN(C)c1ccc(/C=C2/C(=N\O)C3CCN2CC3)cc1	-98*	-14%	9%	-14%	0%
